PLK1 PBD inh – qHTS for Inhibitors of PLK1-PDB (polo-like kinase 1 - polo-box domain): Primary Screen; Potency, µM, most hits filed as inhibitors; Plk1 PBD binding of FITC phosphopeptide, fluorescence polarization; 360,000 compounds, 2.8% hits; Serine/threonine-protein kinase PLK1 (Homo sapiens), P53350; note: series mostly up to about 57 µM; nearly all actives have a fitted effect of over 65% in size
G9a inh – qHTS Assay for Inhibitors of Histone Lysine Methyltransferase G9a. Histone-lysine N-methyltransferase EHMT2 (Homo sapiens), Q96KQ7. G9a H3K9 monomethylation, AlphaScreen, 2 h. Potency, µM (top dose mostly 102 µM), hits mostly inhibitors. 350,000 compounds, 8.8% hits. AID 504332, 2011; note: nearly all actives have a fitted effect of over 75% in size
Target sequence (Q96KQ7 913-1193 limits assumed): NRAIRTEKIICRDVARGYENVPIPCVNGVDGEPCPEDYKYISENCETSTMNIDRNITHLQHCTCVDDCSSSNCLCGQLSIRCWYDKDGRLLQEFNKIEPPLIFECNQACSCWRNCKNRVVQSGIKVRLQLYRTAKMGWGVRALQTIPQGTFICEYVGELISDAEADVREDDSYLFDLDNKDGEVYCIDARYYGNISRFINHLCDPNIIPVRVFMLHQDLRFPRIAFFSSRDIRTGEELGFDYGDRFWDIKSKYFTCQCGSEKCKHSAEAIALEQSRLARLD
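G9a (20 nM) preincubated 15 min RT with compounds, then 500 nM biotinylated H3K9 peptide and 20 uM SAM added; 2 h RT reaction. Monomethyl-H3K9 product detected by AlphaScreen with anti-H3K9me1 antibody, streptavidin donor and anti-rabbit IgG acceptor beads.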
12-LOX inh – Primary qHTS assay for inhibitors of human arachidonate 12S-lipoxygenase (ALOX12): Round 2. 580,000 compounds, 1.1% hits. Potency, µM (highest dose often 108 µM), usual class: inhibitors. Polyunsaturated fatty acid lipoxygenase ALOX12 (Homo sapiens), P18054. purified 12hLO, xylenol orange hydroperoxide absorbance
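Hydroperoxide product was detected by ferrous iron/xylenol orange as the 573 to 405 nm absorbance ratio. Arachidonic acid at 40 uM (final) was turned over for 30 min at room temperature by 150 nM human 12hLO, pH 7.0 Hepes buffer, after 15 min compound preincubation.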
HP1b binding inh – HTS for Inhibitors of HP1-beta Chromodomain Interactions with Methylated Histone Tails. Chromobox protein homolog 1 (Homo sapiens), P83916. AlphaScreen HP1-beta / biotin-H3K9me3 peptide binding. Potency, µM (top dose mostly 114 µM), actives largely listed as inhibitors. 390,000 compounds, 0.56% hits. AID 540317, 2011; note: nearly all actives have a fitted effect of over 70% in size
Target sequence (P83916 whole entry, looked up): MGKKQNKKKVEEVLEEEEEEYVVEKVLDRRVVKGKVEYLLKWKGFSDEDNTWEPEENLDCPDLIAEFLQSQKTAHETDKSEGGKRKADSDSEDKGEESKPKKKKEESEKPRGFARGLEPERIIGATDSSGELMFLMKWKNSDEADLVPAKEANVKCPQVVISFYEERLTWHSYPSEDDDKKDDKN
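AlphaScreen: HP1-beta (50 nM) preformed 30 min with biotin-H3(1-18)K9me3 peptide (50 nM) in PBS pH 7.4, 0.01% Tween-20. Compound added for 30 min at RT, then streptavidin donor/nickel chelate acceptor beads (10 ug/mL) for 30 min.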
BAZ2B block – qHTS Assay for Inhibitors of BAZ2B. AlphaScreen BAZ2B-H3K14Ac peptide displacement. AID 504333, 2011. 360,000 compounds, 4.4% hits. Potency, µM (titrated, usually from 114 µM), hits mostly inhibitors; note: nearly all actives have a fitted effect of over 60% in size
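Protein-peptide AlphaScreen: BAZ2B 50 nM, b-H3K14Ac 50 nM, 1x PBS pH 7.4 + 0.01% Tween-20. Preincubation 30 min RT; cpd 30 min RT (top 110 uM); beads 20 min RT, light-protected.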
JMJD2A Tudor – qHTS Assay for Inhibitors of JMJD2A-Tudor Domain; AID 504339, 2011; 390,000 compounds, 4.4% hits; Lysine-specific demethylase 4A (Homo sapiens), O75164; AlphaScreen JMJD2A-Tudor / H3K4me3 peptide binding; Potency, µM (highest dose often 114 µM), most hits filed as inhibitors; note: nearly all actives have a fitted effect of over 50% in size
A number is an active result; i = inactive; ? = inconclusive; nt = no result given; ! = not confirmed by another sample; [ ] = dose if it differs, or a comment. Shown are actives, neighbours in structure and some others; about 9% of the full set was active somewhere. Calls come from the whole dose curve; as a rule, active = well fitted curve in the direction sought with a large enough effect; inconclusive = small, poorly fitted or top-dose-only effect, or another doubt; inactive = no such curve, though single readings can be large; an effect the other way counts as inactive or inconclusive.

SMILES	PLK1 PBD inh	G9a inh	12-LOX inh	HP1b binding inh	BAZ2B block	JMJD2A Tudor
COc1ccc(CCNC(=O)CN(c2ccccc2OC)S(C)(=O)=O)cc1	i	i[12.7 µM]	i	i	i	i
NCCCC[C@@H]1NC(=O)c2cc([N+](=O)[O-])cc(I)c2SC[C@@H](C(N)=O)NC(=O)[C@H](CCC(N)=O)NC1=O	i	8.9µM	?	i	?	?
COc1ccccc1N1CCN(C(=O)c2cc(C(=O)N3CCN(c4ccccc4OC)CC3)cc([N+](=O)[O-])c2)CC1	i	nt	i	i	?	i
Cc1nc2c(C)cccc2cc1C(=O)N/N=C/c1ccc(N(C)C)cc1	i	i[2.33 µM]	i	i	?	?
Cc1nn(C)c(C)c1C1Nc2ccccc2C(=O)N1O (stereo not given)	i	13µM	i	i	i	i
Cc1nn(-c2ccccc2)c(C)c1C(=O)OCC(=O)c1c(N)n(CC(C)C)c(=O)n(C)c1=O	i	?	i	i	i	i
COc1ccccc1-n1c([S-])c(C(=O)Nc2ccccc2C(F)(F)F)[n+]2ccc(C(=O)NCCO)cc12	i	20µM	i	?	i	?
CCC(=O)N1N=C(c2ccc(C)o2)CC1c1ccc(N(C)C)cc1 (stereo not given)	i	50µM	i	i	?	?
O=C1/C(=C/c2cccs2)Cc2ccccc21	i	i	i	i	i	i
CCN(CC)S(=O)(=O)c1ccc(NCc2ccccn2)nc1	i	28µM	?	i	?	71µM
O=C(CC1C(=O)NCCN1CC1CCCCC1)NCc1ccccc1Cl (stereo not given)	i	i[12.7 µM]	i	i	i	i
COc1cc(NC(=O)c2nccnc2C(=O)O)cc(OC)c1	i	22.4µM	4.47µM	i	?	39.8µM
Cc1cc(/C=C2\NC(=S)N(C)C2=O)ccc1N1CCCC1	i	i	i	i	40µM	89µM
COCCN(CCOC)Cc1c(O)ccc2c1O/C(=C\c1ccco1)C2=O	?	4.5µM	?	i	71µM	i
CC1Oc2ccc(NC(=O)c3ccccc3F)cc2CN(CCOc2ccccc2)C1=O (stereo not given)	nt	nt	i	nt	nt	nt
Oc1ccc(-c2cnns2)c(O)c1	?	7.08µM	?	?	i	0.794µM
O=c1n(CC2CC2)nc2n1CCN(C1CCCC1)CC2	nt	nt	i	nt	nt	nt
CC1CCCCC1NCC#CCOc1ccc(Cl)cc1 (stereo not given)	i	14µM	i	?	50µM	20µM
O=C(Nc1ccccc1C(=O)O)c1cccc(NC(=O)c2ccccc2Br)c1	i	i	?	i	i	i
CCC(CO)Oc1cc(NCc2cc(C)cc(C)c2)c2ncn(C(C)C)c2c1 (stereo not given)	i	nt	i	i	nt	?
COC(=O)c1c(-c2cccs2)csc1NC(=O)CN1CCOCC1	i	i[12.7 µM]	i	i	i	i
Cc1ccc(-c2cc(Nc3ccccc3)nc(C)n2)cc1	nt	nt	7.08µM	nt	nt	nt
Cc1ccc(-c2n[nH]c(=S)n2C)cc1Cl	?	?	?	i	i	3.2µM
COc1ccc(-n2c(C)cc(C(=O)Cn3c(NCCO)nc4ccccc43)c2C)cc1	i	50.1µM	i	?	50.1µM	?
CN(C)S(=O)(=O)c1cccc(NC(=O)CNC2CCCCC2)c1	i	50µM	i	?	?	22µM
SMILES	PLK1 PBD inh	G9a inh	12-LOX inh	HP1b binding inh	BAZ2B block	JMJD2A Tudor
Cc1ccc(-c2csc(Nc3ccc(S(N)(=O)=O)cc3)n2)cc1C	nt	nt	45µM	nt	nt	nt
COc1cccc(-c2nnc(SCC(=O)N3CCCCC3)o2)c1	nt	16µM	i	i	i	i
CCCCc1ccc(NC(=O)C(=O)NCCN2CCN(C(=O)c3ccc(C)cc3)CC2)cc1	nt	nt	i	nt	nt	nt
CN1CCC(Oc2ccccc2Sc2ccc(C(F)(F)F)cc2)CC1	i	?	?	i	79µM	?
CCOC(=O)c1ccc(N2Cc3ccccc3C2)cc1O	i	?	i	i	i	i
COc1ccc(Cc2nc(-c3ccc(Br)o3)no2)cc1	nt	nt	i	nt	nt	nt
C[N+]1(Cc2ccccc2F)CCN(/C=C/C(=O)C(F)(F)F)CC1	nt	nt	i	nt	nt	nt
Cc1ccc(N2C(=O)C3C4C=CC(CNC(=S)N5CCN(c6ccccn6)CC5)(O4)C3C2=O)cc1 (stereo not given)	i	2.2µM	i	?	i	?
COc1cc(C2C(C(=O)N3CCOCC3)=C(C)NC3=C2C(=O)CCC3)ccc1OC(C)=O (stereo not given)	i	1.58µM	i	i	i	i
O=C(C1CC1)N1CCN(c2ccc([N+](=O)[O-])cc2-n2cccc2)CC1	i	nt	i	i	44.7µM	?
Cn1cccc1/C=N/n1c(-c2ccc(Cl)cc2)n[nH]c1=S	i	?	?	i	i	i
CCc1cccc(OCC(=O)N(C)CC(=O)Nc2cccc(F)c2)c1	i	50µM	i	i	i	i
O=C(O)CCCCCNC(=O)CSc1nnc(-c2ccco2)n1-c1ccccc1	i	i	i	i	i	i
N/C(=N\O)c1ccc(NC(=O)c2cccs2)cc1	i	i	i	i	i	i
CCC(NCC(N)=O)C12CC3CC(CC(C3)C1)C2 (stereo not given)	nt	nt	i	nt	nt	nt
CCCC(=O)OC[C@H]1CN(C2CCCC2)S(=O)(=O)c2c(F)cccc2O1	nt	nt	i	nt	nt	nt
CCOC(=O)c1[nH]c(C)c(/C(O)=C2\C(=O)C(=O)N(CCN(C)C)C2c2ccc(C)o2)c1C (stereo not given)	i	40µM	i	i	i	?
CC1Cc2ccccc2N1C(=O)c1ccc(N2CCCC2)c([N+](=O)[O-])c1 (stereo not given)	i	?	i	i	25.1µM	44.7µM
O=[N+]([O-])c1ccc2nc(NCCCO)nc(-c3ccccc3)c2c1	21µM	i	i	?	i	?
O=c1[nH]nc(Cc2ccc(-c3cccc(Cl)c3)o2)c2ccccc12	i	?	i	i	i	i
CN(C)S(=O)(=O)c1ccc2c(c1)/C(=C/c1cc3c([nH]1)CCCC3)C(=O)N2	i	11.2µM!	i	i	i	i
Cc1cc(O)c(N)c(C)c1Cl	?	?	15.8µM	?	?	i[11.4 µM]
COCC(C)NC(=O)c1oc2c(c1C)C1(CCC2)SCCS1 (stereo not given)	i	?	i	i	i	i
NC(=S)N/N=C/c1cccc(/C=N/NC(N)=S)c1	i	nt	?	i	i	i
CCOC(=O)c1c(-c2ccccc2)csc1NC(=O)c1cc(-c2ccc(Cl)cc2)on1	nt	18µM	i	i	i	i
O=C(CSc1ccc([N+](=O)[O-])cc1)Nc1cccc(S(=O)(=O)Nc2ccccc2F)c1	9.47µM	?	39.8µM	?	i	?
COc1ccc2c(c1)-c1nc(NC(=O)c3cc(Cl)ccc3OC)sc1CC2	nt	20µM	i	i	i	i
COc1ccccc1CNC(=O)COC(=O)Cc1c[nH]c2ccccc12	i	i[0.501 µM]	i	i	i	i
CC(C)C[C@@H](C(=O)NC1CCN(Cc2ccccc2)CC1)N1C(=O)N2CCc3c([nH]c4ccccc34)[C@@]2(C)C1=O	i	?	?	?	?	40µM
